Screens (PubChem)
Hits are enriched below; roughly 1.2% of the tested compounds scored in any of these assays.
PKM2 act: activators of human pyruvate kinase M2; actives 0.34% (n = 260,000); Potency, µM (highest dose often 57.5 µM), hits mostly activators; AID 1631; purified PKM2, Kinase-Glo ATP luminescence, activation; response scale: 0% is enzyme alone, no compound; P14618; also: nearly all actives have a fitted effect of over 55% in size
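hPK-M2, >95% pure; 0.1 mM ADP / 0.5 mM PEP final; imidazole pH7.2 buffer w/ 7 mM MgCl2, 50 mM KCl; 1 h RT; Kinase-Glo lum. Intermediate enzyme activity for dual inhibitor/activator qHTS.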
PI4K2A block: PI4K2A (human) kinase inhibition | purified PI4K2A, ADP-Glo luminescence, 1 h; active compounds read low | actives 0.13% (n = 420,000) | AID 1346378 | Q9BTU6 | activity change, negative = inhibition, % at 76.9 µM; in the data active = activity change below about -50%; inconclusive = mostly about -30% to -49%
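Compounds are screened against recombinant PI4K2A using PI as substrate and ATP, the latter dispensed at 300 microM. Reactions run one hour at ambient temperature before ADP-Glo detection; full inhibition defined by wells lacking enzyme.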
TrxR1 substrate: rat thioredoxin reductase 1 substrate activity; actives 0.01% (n = 390,000); Potency, µM (doses to about 114 µM); O89049; AID 588456; purified TrxR1 substrate turnover, NADPH consumption readout; also: nearly all actives have a fitted effect of over 50% in size
Target sequence (O89049 whole entry, looked up): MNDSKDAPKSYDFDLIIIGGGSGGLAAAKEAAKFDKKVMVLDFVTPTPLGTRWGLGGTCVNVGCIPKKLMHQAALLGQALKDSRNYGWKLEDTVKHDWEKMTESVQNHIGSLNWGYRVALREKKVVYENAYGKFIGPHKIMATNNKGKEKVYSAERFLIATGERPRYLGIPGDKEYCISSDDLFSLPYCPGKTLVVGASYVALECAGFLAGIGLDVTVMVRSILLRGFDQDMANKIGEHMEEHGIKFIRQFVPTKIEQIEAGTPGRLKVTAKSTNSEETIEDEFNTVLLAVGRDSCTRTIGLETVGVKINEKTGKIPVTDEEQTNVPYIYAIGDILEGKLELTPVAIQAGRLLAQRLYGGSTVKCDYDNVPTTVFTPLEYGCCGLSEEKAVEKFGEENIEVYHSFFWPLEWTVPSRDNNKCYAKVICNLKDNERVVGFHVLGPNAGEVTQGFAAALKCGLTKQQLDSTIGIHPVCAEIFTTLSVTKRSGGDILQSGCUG
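Rat TrxR1, dispensed at 90 nM, was prereduced with 400 uM NADPH (final) for 5 min at ~22 deg C, then incubated with compound 15 min before 400 uM selenite. A first-read NADPH fluorescence drop versus no-compound background flagged substrates.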
rTrxR1 inhibitor: inhibitors of rat thioredoxin reductase 1 | recombinant rTrxR1, NADPH fluorescence consumption, selenite substrate | Potency, µM (titrated, usually from 114 µM), hits mostly inhibitors | O89049 | actives 1% (n = 390,000); also: nearly all actives have a fitted effect of over 65% in size
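Rat TrxR1 (90 nM in the dispensed reagent) was pre-reduced with 400 uM NADPH for 5 min at room temperature, then incubated with compound for 15 min. After 400 uM selenite was added, NADPH fluorescence (Ex 340/Em 450 nm) was followed for 8 min.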
GALK inh: blocks human galactokinase activity | P51570 | actives 0.007% (n = 270,000) | Purified GALK, Kinase-Glo residual ATP luminescence | Potency, µM (series often up to 57.5 µM), actives largely listed as inhibitors
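GALK at 5 nM final was combined with compound, 35 uM ATP and 100 uM galactose in HEPES pH8.0 with MgCl2 and DTT. The reaction ran one hour at room temperature before luminescent ATP detection.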
A number is an active result; i = inactive; ? = inconclusive; nt = no result shown; ! = repeats disagree; [ ] = remark or other dose. Unless noted, calls follow the shape of the dose curve; as a rule, active = well fitted curve in the direction sought with a large enough effect; inconclusive = small, poorly fitted or top-dose-only effect, or another doubt; inactive = no such curve, though single readings can be large; an effect the other way counts as inactive or inconclusive.

SMILES	PKM2 act	PI4K2A block	TrxR1 substrate	rTrxR1 inhibitor	GALK inh
O=[N+]([O-])c1cccc(C2Nc3cccc4cccc(c34)N2)c1	i	i	i	50µM	i
CCOC(=O)c1c(NC(=S)NC)sc2c1CC(C)(C)SC2	i	i	i	11µM	i
Nc1c(N2CCCC2)cc(Cl)c2nonc12	i	-66	i	25µM	i
CCOC(=O)C1CCN(C(=O)Nc2ccc3c(c2)nc(C)n3C)CC1	i	i	i	i	i
Cc1ccc(-c2ccc(/C=C3\C(=O)ON=C3c3ccccc3)o2)c([N+](=O)[O-])c1	28µM	i	i	11µM	i
CCN(CC)Cc1cc(C(C)=O)ccc1OCC(C)C	i	i	i	35.5µM	i
COc1cc(OC)c(NC(=O)c2noc3c2CSc2ccccc2-3)cc1Cl	nt	i	i	7.1µM	nt
O=C(CSc1nnc(-c2cccnc2)o1)c1cc2ccccc2oc1=O	i	i	i	i	i
COC(=O)c1cc2n(n1)CCN(Cc1cccc(OC)c1)C2=O	20µM	i	i	i	i
CCOc1ccccc1NC(=O)c1ccc2c(c1)CCCN2S(C)(=O)=O	nt	i	i	i	nt
O=C(Cn1cc2c(n1)CCCC2)Nc1cc(C(F)(F)F)ccc1Cl	nt	i	i	i	nt
COC(=O)Cn1ncc2c3ccccc3n(C)c2c1=O	i	i	i	i	i
O=C(NCCOC(=O)c1ccc(C(=O)OCCNC(=O)c2cccnc2)s1)c1cccnc1	16µM	i	i	i	i
O=C(Nc1nc2ccccc2[nH]1)c1ccc(F)cc1	i	i	i	i	i
Oc1c(C(c2ccccc2Cl)N2CCCC2)ccc2cccnc12 (stereo unspecified)	i	i	i	7.1µM	i
CC(C)c1cc(C(C)C)c(S(=O)(=O)N2CCCC(C(=O)NCc3cccs3)C2)c(C(C)C)c1 (stereo unspecified)	nt	i	nt	nt	nt
COc1ccc(N2C(=O)CC(Sc3nnc(-c4ccccc4)o3)C2=O)cc1 (stereo unspecified)	20µM	i	i	39.8µM	i
CC(OCc1ccccc1)C(NC(=O)OC(C)(C)C)C(=O)NC1COC2CC(n3cc(F)c(=O)[nH]c3=O)OC12 (stereo unspecified)	nt	nt	i	i	nt
CCN1C(=O)[C@H]2[C@@H](c3ccc(-c4ccc(F)cc4)c(OC)c3)N[C@@](C)(C(=O)OC)[C@H]2C1=O	nt	i	i	79.4µM	nt
Cc1c(C(=O)OC(C)C)sc(NC(=O)C2c3ccccc3Oc3ccccc32)c1C(=O)OC(C)C	nt	i	i	i	nt
Cc1ccc(SC(CC(=O)c2ccc(F)cc2)C(=O)O)cc1 (stereo unspecified)	nt	i	i	?	i
COC(=O)CSc1nc2c(c(-c3ccco3)c1C#N)CCCC2	i	i	i	15.8µM	i
Cc1nc2scc(-c3ccco3)c2c(=O)n1/N=C/N(C)C	i	i	i	31.6µM	i
CN1CCN(C(c2ccc(C(F)(F)F)cc2)c2ccc3cccnc3c2O)CC1 (stereo unspecified)	i	i	i	6.3µM	i
CCOc1ccccc1NC(=O)c1nc(S(=O)(=O)Cc2cccc(C)c2)ncc1Cl	nt	i	i	7.1µM	i
SMILES	PKM2 act	PI4K2A block	TrxR1 substrate	rTrxR1 inhibitor	GALK inh
O=C(N/N=C/c1ccc(N2CCOCC2)o1)c1ccccc1[N+](=O)[O-]	?	i	i	8.91µM	i
C/C=C/C(=O)N1CC2(CC(c3cccc(NC(=O)CCCCC)c3)=NO2)C[C@H]1C(N)=O (stereo partly specified)	i	nt	nt	nt	i
COc1ccc(OC)c(/C=N/NC(=O)c2cc(-c3ccc(C)o3)nc3ccccc23)c1	7.9µM	i	i	79µM	i
COc1cccc(NC(=O)c2ccc3nc(Cc4ccccc4)oc3c2)c1	nt	i	i	i	nt
Cc1cc(C)c(S(=O)(=O)ON2C(=O)c3ccccc3C2=O)cc1C	i	i	i	3.55µM	i
O=C(c1ccc(F)cc1)n1nc(-c2cccnc2)nc1NCc1ccc(F)cc1	nt	i	i	i	nt
CN1C(=O)c2ccccc2C1=O	nt	i	nt	nt	nt
CC(C)Cn1cnc2c(Sc3c([N+](=O)[O-])ncn3C)nc(N)nc21	nt	i	i	2µM	nt
CCS(=O)(=O)Nc1cccc(C2=NN(C(C)=O)C(c3cccs3)C2)c1 (stereo unspecified)	14µM	i	i	i	i
CC(=O)Nc1ccc(NC(=O)c2nc(S(=O)(=O)Cc3ccccc3)ncc2Cl)cc1	nt	i	i	i	i
Cc1oc2c(C)c(O)ccc2c(=O)c1-c1nncn1-c1ccccc1	18µM	i	i	i	i
COC(=O)c1ccc(NCc2c(O)ccc(O)c2Br)cc1Cl	nt	i	i	32µM	nt
CCn1nc(C)cc1-c1nnc(Sc2ncc([N+](=O)[O-])s2)n1C	nt	i	i	0.355µM	i
COc1ccccc1C(=O)Nc1cc(C)on1	i	i	i	i	i
O=C(CC1Sc2ncnn2C1=O)Nc1ccccc1 (stereo unspecified)	i	i	i	4.47µM	i
CC(C)(C)C1CCc2c(sc(NC(=O)CCC(=O)O)c2C(=O)Nc2ccccc2C(F)(F)F)C1 (stereo unspecified)	nt	i	i	i	nt
COc1ccc(C(=O)N2CCN(Cc3cc(OC)c(O)c(OC)c3)CC2)cc1OC	i	i	i	25.1µM	i
CCC1(OC(=O)CN(C)C)C(=O)OCc2c1cc1n(c2=O)Cc2cc3c(N)cccc3nc2-1 (stereo unspecified)	nt	-62	i	i[11.4 µM]	nt
CCOC(=O)c1cc(C)sc1/N=C/C1C(=O)CCCC1=O	i	i	i	i	i
Cc1ccc(-c2csc3nc(C)n(N)c(=O)c23)o1	i	i	i	i	i
C/C=C/C(=O)Nc1cccc(C2=NOC3(C2)C[C@H](C(N)=O)N(C(=O)/C=C/C)C3)c1 (stereo partly specified)	i	i	i	i	i
Cc1cc2nnc(SCC(=O)Nc3ccc(Cl)cc3)n2c(N)n1	?	i	i	i	i
Cc1cc(N)ccc1N1CCCC1	i	?	i	12.6µM	i
CC(=O)N=c1sc2nc3ccccc3nc2n1N(C(C)=O)C(C)=O	i	i	i	40µM	i
O=C(CC1SC(=O)N(c2ccccc2)C1=O)Nc1ccccc1 (stereo unspecified)	i	i	i	i	i
SMILES	PKM2 act	PI4K2A block	TrxR1 substrate	rTrxR1 inhibitor	GALK inh
Cc1cccc(-c2nnn3c2nc(NCc2ccc4c(c2)OCO4)c2ccccc23)c1	nt	-53	i	i	nt
COc1ccc(-c2c(C#Cc3ccsc3)c3ccccc3n2C)cc1	i	i	i	10µM	nt
O=S(=O)(NCC(c1cccs1)S(=O)(=O)c1ccccc1)c1ccc(F)cc1 (stereo unspecified)	nt	i	i	13µM	nt
Cc1csc(SCC(=O)c2ccc(S(=O)(=O)N3CCOCC3)cc2)n1	28.2µM	i	i	?	i
CC(C)(C)c1ccc(-c2nnc(SCc3cccc4ccccc34)n2Cc2ccco2)cc1	nt	i	nt	nt	nt
Cc1[nH]c2ccccc2c1C1C(c2ccccc2)=NN=C(C(C)C)N1O (stereo unspecified)	i	i	i	44.7µM	i
Cc1c(C(=O)N2CCCC2)oc2c1-c1nn(CC(=O)NCc3ccccc3Br)cc1CC2	nt	i	i	i	nt
CCOc1cc(-c2cc(-c3ccc(C)o3)nc(N)c2C#N)ccc1O	i	i	i	i	i
